# Inconclusive results are not listed. Unmarked numbers belong to inactive results. Calls come from the whole dose curve; as a rule, active = well fitted cell-killing curve with a large enough effect; inconclusive = small, poorly fitted or top-dose-only effect, or effect the other way; inactive = flat fitted curve, though single readings scatter.
# Tested on: Tov-21-G
# Assay: Primary qHTS to identify gynecologic anti-cancer compounds using libraries of approved drugs and bioactive compounds (AID 1345084); note: nearly all actives have a fitted effect of over 55% in size
# Settings: Gynecologic cancer cell panel viability, ATPlite luminescence, 48 h; series mostly up to 57.5 µM; activity change, negative = cytotoxicity: at the top concentration
# How it was run: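 48 h compound exposure at 37 C, 5% CO2; five-point qHTS. ATPlite luminescence readout of cell ATP.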
# % is set by controls: 0 for no effect and ±100 for the full control effect.
row,SMILES,"activity change, negative = cytotoxicity"
1,CC1=C[C@H](O)[C@H]2C(C)(C)CCC[C@]2(C)[C@@]1(O)CO,3.02%
2,CC1OC(O[C@@H]2[C@H](O)[C@@H](OC3OC(CO)C(O)C(O)C3O)[C@H](OC(=O)[C@]34CCC(C)(C)C[C@H]3C3=CCC5[C@@]6(C)CC[C@H](O[C@@H]7O[C@H](C(=O)O)[C@@H](O)[C@H](O[C@@H]8OC[C@@H](O)[C@H](O)[C@H]8O)[C@H]7O[C@@H]7O[C@H](CO)[C@H](O)[C@H](O)[C@H]7O)[C@@](C)(C=O)C6CC[C@@]5(C)[C@]3(C)C[C@H]4O)O[C@@H]2C)C(O)C(O)C1OC1OCC(O)C(O)C1O (stereo not given in full),-1.56% [at 6.55 µM]
3,COc1cc2nc(=NC(=O)c3cccnc3)n3c(c2cc1OC)NCC3,12%
4,COc1c2c(c(C)c3c1C(=O)OC3)OC1(C)CC(O)C34OC(OC)(CC(O)C3(C)C1C2)OC4(C)C (stereo not given),-7.86% [at 25.3 µM]
5,CC1CCCCCCCc2cc(O)cc(O)c2C(=O)O1 (stereo not given),-0.772%
6,C=C1Cc2c(Cl)cc3[nH]c4c5c3c2[C@@]2(O)[C@@H]1C[C@@H]2C(C)(C)O[C@H]5C1CC[C@@]2(O)[C@@]35O[C@@H]3[C@H]3OC(C)(C)[C@H]3O[C@H]5CC[C@]2(C)[C@@]41C (stereo not given in full),5.23% [at 25.3 µM]
7,C[C@@H]1[C@H]2[C@H](O[C@@H]3O[C@H](CO)[C@@H](O)[C@H](O)[C@H]3O)OC=C(C(=O)O)[C@H]2C[C@@H]1OC(=O)/C=C/c1ccc(O)cc1,3.2% [at 25.3 µM]
8,C/C(CO)=C1/CCC23COC(C2)C(O)(C(=O)O)CCC13 (stereo not given),3.2%
9,CC1(C(=O)O)CCCC2(C)C3CCC4CC3(CCC12)CC4(O)CO (stereo not given),-7.02% [at 38.5 µM]
10,CC(C)(O)C1OC1C1=CC(=O)C2(C)OC2C1O (stereo not given),2.07%
11,C[C@@H]1CC[C@]2(C(=O)O[C@@H]3O[C@H](CO[C@@H]4O[C@H](CO)[C@@H](O)[C@H](O)[C@H]4O)[C@@H](O)[C@H](O)[C@H]3O)CC[C@]3(C)C(=CCC4[C@@]5(C)CC[C@H](O)[C@](C)(C(=O)O)C5CC[C@]43C)[C@@H]2[C@]1(C)O (stereo not given in full),4.06% [at 11.6 µM]
12,COCC1OC(n2cnc3c(=O)[nH]cnc32)C(O)C1O (stereo not given),-2.48%
13,CCOC(=O)c1ccc(NC2CCCCC2)c(N)c1,-3.31%
14,C=C1C(OC(C)=O)[C@@]23CCC4[C@](C)(C(=O)O)CCC[C@@]4(C)[C@]2(O)CC[C@H]1C3 (stereo not given in full),-6.84% [at 38.5 µM]
15,C[C@]12CC/C(=N\OCC(=O)O)C=C1CC[C@@H]1[C@@H]2[C@@H](O)C[C@@]2(C)[C@H]1CC[C@]2(O)C(=O)CO,3.64%
16,OCC1OC(Oc2cc(O)cc(/C=C/c3ccc(OC4OC(CO)C(O)C(O)C4O)cc3O)c2)C(O)C(O)C1O (stereo not given),-9.51% [at 25.3 µM]
17,Cc1ccccc1NC(=O)Nc1ccc(CN2C(=O)N([C@@H](CC(C)C)C(=O)N[C@@H](CC(=O)O)c3ccccc3)C(=O)C2(C)C)cc1,7.34%
18,COc1cc2c(c(O)c1OC/C=C(\C)CC/C=C(/C)CCC=C(C)C)CN(C(CCC(=O)O)C(=O)O)C2=O (stereo not given),0.408% [at 25.3 µM]
19,CC1=CC[C@@]2(C)CC[C@@](O)(C(C)C)[C@@H]2[C@@H](O)C1,1.62%
20,CC1(C)CC[C@]2(C(=O)O)CC[C@]3(C)C(=CCC4[C@@]5(C)CC[C@H](O[C@@H]6O[C@H](C(=O)O)[C@@H](O)[C@H](O[C@@H]7O[C@H](CO)[C@H](O)[C@H](O)[C@H]7O)[C@H]6O[C@@H]6O[C@H](CO)[C@@H](O)[C@H](O)[C@H]6O)C(C)(C)C5CC[C@]43C)[C@@H]2C1 (stereo not given in full),-6.57% [at 6.55 µM]
21,CCC12CCCN3CCc4c(n(c5ccccc45)C(O)C1)C32 (stereo not given),1.95%
22,CCc1nn(CCO)c(CC)c1Oc1cc(C#N)cc(C#N)c1,11.4%
23,C=C1C(O)CCC2(C)CC3(OC)OC(=O)C(C)=C3CC12 (stereo not given),2.29%
24,CCCN(CCN1CCN(c2ccccc2OC)CC1)C1CCc2ncsc2C1 (stereo not given),7.51%
25,C=C(CCO)C(=O)OCC1OCC(OC(=O)C(=C)CCO[C@@H]2O[C@H](COC(=O)C(=C)CCO[C@@H]3O[C@H](CO)[C@@H](O)[C@H](O)[C@H]3O)[C@@H](O)[C@H](O)[C@H]2O)C(O)C1O (stereo not given in full),-6.13% [at 25.3 µM]
26,C/C=C/C=C/C=C/C(=O)OC1C=C2C(O)OC(=O)[C@]2(O)[C@@]2(C)CCCC(C)(C)[C@H]12 (stereo not given in full),-0.158% [at 25.3 µM]
27,C[C@@H](CC[C@@H]1[C@@]2(C)CCCC(C)(C)C2CC[C@@]1(C)O)CC(=O)O (stereo not given in full),6.59% [at 38.5 µM]
28,C/C=C/C=C/[C@@H]1O[C@](O)([C@H](CC)C(=O)NC/C=C/C=C(\C)[C@@H](OC)[C@@H](C)[C@@H]2O[C@H](/C=C/C=C/C=C(\C)C(=O)c3c(O)ccn(C)c3=O)[C@H](O)[C@@H]2O)[C@H](O)[C@H](O)C1(C)C,-0.814% [at 11.6 µM]
29,O=C(O)c1ccncc1Nc1nn(CCN2CCC(F)(F)CC2)c2ccc(F)cc12,3.8%
30,CCOc1ncc(S(=O)(=O)N2CCN(CC)CC2)cc1-c1nc2c(CC)n(CCOC)nc2c(=O)[nH]1,17.6%
